What all share (experiment): DAPPL (digital affinity profiling via proximity ligation, sequencing); 10 mM Tris-HCl pH 7.5, 50 mM NaCl, 1 mM DTT, 4% glycerol, room temperature, 30 min; GST-TFs on glutathione beads, 16-mer random dsDNA library, 0.1% formaldehyde crosslink after washing; high values mean tight binding
Experiment [1] addresses T1, FEV (Homo sapiens, UniProt Q99581 1-238).
T1 sequence: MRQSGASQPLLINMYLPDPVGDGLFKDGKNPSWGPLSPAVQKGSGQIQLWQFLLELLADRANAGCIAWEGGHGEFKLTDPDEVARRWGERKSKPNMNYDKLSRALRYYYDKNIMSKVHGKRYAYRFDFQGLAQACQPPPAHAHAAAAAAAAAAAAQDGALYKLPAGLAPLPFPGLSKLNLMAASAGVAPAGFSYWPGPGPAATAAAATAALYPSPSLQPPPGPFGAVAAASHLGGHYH
Particulars: protein: recombinant; tags: N-terminal GST; dsDNA, one strand shown. In a few lines: (§1)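 Yeast served to express human transcription factors as GST fusions, which were then captured on glutathione beads and labelled with DNA barcodes. Pooled with a tag-only sample, they were incubated with 200 nmole of a 16-mer random double-stranded DNA library for 30 min at room temperature in Tris/NaCl/DTT/glycerol buffer, washed, crosslinked with 0.1% formaldehyde, ligated by proximity, amplified by PCR and sequenced. Dividing each hexamer's read frequency for a factor by its frequency for the tag-only sample gives the binding signal.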

For experiment [2], the target named is ETV5 (Homo sapiens, UniProt P41161 1-510). The note with it: protein: recombinant; tags: N-terminal GST; dsDNA, one strand shown. In a few lines:
as §1

In experiment [3] the target is HSF1 (Homo sapiens, UniProt Q00613 1-529). Particulars: protein: recombinant; tags: N-terminal GST; chain copies: 3; dsDNA, one strand shown. Summed up:
as §1

Experiment [4] concerns the target T2, SPIC (Homo sapiens, UniProt Q8N5J4 1-248).
T2 sequence: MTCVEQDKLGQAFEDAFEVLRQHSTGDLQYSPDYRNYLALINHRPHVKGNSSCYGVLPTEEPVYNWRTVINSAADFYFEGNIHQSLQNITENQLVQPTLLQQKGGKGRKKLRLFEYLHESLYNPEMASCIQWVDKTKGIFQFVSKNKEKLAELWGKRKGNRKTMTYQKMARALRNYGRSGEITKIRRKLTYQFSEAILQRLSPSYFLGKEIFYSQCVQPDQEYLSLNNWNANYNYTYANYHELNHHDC
Particulars: protein: recombinant; tags: N-terminal GST; dsDNA, one strand shown. In a few lines: as §1

In experiment [5] the target is ELF4 (Homo sapiens, UniProt Q99607 1-663). Particulars: protein: recombinant; tags: N-terminal GST; dsDNA, one strand shown. In a few lines:
as §1

Experiment [6] concerns the target T3, ELK4 (Homo sapiens, UniProt P28324-2 1-405).
T3 sequence: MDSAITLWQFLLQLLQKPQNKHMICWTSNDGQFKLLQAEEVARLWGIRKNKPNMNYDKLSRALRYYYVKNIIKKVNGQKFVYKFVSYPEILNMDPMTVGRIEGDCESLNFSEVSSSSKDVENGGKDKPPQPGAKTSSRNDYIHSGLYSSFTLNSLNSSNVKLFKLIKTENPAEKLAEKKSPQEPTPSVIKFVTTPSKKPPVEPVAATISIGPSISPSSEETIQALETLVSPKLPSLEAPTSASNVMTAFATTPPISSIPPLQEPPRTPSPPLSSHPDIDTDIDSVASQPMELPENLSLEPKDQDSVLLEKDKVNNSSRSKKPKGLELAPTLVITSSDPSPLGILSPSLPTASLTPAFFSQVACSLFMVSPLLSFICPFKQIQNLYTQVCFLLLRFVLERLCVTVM
Particulars: protein: recombinant; tags: N-terminal GST; dsDNA, one strand shown. In a few lines: as §1

In experiment [7] the target is T4, ETV2 (Homo sapiens, UniProt O00321 1-342).
T4 sequence: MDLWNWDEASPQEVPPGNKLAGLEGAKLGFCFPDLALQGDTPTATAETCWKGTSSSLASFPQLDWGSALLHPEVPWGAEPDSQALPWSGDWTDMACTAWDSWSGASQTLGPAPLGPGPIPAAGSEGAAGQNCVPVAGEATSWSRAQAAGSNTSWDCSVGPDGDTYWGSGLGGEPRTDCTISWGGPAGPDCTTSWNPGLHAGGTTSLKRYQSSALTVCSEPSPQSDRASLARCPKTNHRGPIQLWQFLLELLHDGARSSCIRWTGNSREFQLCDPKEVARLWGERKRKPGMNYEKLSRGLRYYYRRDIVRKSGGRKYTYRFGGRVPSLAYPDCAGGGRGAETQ
Particulars: protein: recombinant; tags: N-terminal GST; dsDNA, one strand shown. In a few lines: as §1

The target of experiment [8] is T5, ELF3 (Homo sapiens, UniProt P78545 1-371).
T5 sequence: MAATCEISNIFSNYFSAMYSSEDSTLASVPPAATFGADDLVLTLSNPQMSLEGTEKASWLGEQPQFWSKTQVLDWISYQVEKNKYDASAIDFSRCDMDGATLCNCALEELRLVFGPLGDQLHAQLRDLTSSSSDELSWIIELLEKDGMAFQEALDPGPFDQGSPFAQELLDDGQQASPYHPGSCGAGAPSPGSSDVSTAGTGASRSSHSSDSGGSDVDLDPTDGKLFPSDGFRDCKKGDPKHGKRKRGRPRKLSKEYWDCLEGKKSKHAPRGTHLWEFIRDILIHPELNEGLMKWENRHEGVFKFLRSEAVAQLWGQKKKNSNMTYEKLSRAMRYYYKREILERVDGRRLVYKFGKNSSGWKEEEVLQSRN
Particulars: protein: recombinant; tags: N-terminal GST; dsDNA, one strand shown. Summed up: as §1

For experiment [9], the target named is CRX (Homo sapiens, UniProt O43186 1-299). Particulars: protein: recombinant; tags: N-terminal GST; dsDNA, one strand shown. Summed up: as §1
Experiment [10] concerns the target ETV1 (Homo sapiens, UniProt P50549 1-477). Particulars: protein: recombinant; tags: N-terminal GST; dsDNA, one strand shown. In a few lines:
as §1

In experiment [11] the target is T6, ERF (Homo sapiens, UniProt P50548 1-548).
T6 sequence: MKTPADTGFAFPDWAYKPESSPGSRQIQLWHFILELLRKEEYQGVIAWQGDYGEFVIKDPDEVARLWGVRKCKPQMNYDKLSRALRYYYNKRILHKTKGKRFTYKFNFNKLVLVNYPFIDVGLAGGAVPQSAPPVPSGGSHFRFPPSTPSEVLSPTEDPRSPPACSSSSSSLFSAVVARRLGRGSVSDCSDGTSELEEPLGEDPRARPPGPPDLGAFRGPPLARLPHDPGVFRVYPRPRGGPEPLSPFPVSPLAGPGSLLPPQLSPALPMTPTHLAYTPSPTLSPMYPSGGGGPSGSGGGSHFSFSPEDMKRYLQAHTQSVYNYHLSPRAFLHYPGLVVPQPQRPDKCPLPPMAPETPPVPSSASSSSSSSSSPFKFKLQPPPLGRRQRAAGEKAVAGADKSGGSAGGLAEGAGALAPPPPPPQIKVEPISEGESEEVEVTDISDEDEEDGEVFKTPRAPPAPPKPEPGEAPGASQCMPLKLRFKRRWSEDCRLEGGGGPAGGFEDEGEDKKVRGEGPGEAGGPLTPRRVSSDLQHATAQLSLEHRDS
The note with it: protein: recombinant; tags: N-terminal GST; dsDNA, one strand shown. In a few lines: as §1

The target in experiment [12] is T7, ETV3L (Homo sapiens, UniProt Q6ZN32 1-361).
T7 sequence: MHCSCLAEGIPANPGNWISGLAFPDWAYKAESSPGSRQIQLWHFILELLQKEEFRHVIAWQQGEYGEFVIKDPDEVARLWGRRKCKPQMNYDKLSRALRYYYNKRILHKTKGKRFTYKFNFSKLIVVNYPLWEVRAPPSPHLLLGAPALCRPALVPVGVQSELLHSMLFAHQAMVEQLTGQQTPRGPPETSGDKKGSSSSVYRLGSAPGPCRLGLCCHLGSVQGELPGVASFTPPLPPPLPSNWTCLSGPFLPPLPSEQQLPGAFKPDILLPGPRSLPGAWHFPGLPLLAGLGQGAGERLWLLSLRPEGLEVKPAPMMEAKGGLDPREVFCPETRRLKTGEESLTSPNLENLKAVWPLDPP
Particulars: protein: recombinant; tags: N-terminal GST; dsDNA, one strand shown. Summed up: as §1

The target in experiment [13] is T8, ETS2 (Homo sapiens, UniProt P15036 1-469).
T8 sequence: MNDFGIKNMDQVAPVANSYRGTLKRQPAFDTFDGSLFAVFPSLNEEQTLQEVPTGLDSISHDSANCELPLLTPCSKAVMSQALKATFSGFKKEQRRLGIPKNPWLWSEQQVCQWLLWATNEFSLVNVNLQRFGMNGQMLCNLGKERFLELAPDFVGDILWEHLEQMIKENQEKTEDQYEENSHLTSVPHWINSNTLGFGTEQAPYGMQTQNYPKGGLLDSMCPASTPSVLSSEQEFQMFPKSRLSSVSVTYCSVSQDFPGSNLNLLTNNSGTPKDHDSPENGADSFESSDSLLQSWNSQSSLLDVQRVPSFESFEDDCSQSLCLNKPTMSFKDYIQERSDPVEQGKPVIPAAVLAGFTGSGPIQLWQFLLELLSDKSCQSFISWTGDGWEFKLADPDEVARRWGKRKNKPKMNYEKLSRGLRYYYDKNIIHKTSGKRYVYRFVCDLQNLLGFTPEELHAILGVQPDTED
Particulars: protein: recombinant; tags: N-terminal GST; dsDNA, one strand shown. Summed up:
as §1

The target of experiment [14] is T9, SPDEF (Homo sapiens, UniProt O95238 1-335).
T9 sequence: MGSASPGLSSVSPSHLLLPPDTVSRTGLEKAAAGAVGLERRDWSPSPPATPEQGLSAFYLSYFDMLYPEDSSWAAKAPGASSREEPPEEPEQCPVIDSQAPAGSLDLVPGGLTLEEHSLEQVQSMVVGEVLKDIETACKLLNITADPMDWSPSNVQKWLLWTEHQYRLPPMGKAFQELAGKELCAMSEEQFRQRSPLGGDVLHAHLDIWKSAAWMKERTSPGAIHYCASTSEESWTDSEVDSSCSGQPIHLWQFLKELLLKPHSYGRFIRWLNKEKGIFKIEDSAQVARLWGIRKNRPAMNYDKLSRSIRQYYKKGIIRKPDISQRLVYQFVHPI
The note with it: protein: recombinant; tags: N-terminal GST; dsDNA, one strand shown. Summed up:
as §1

The target in experiment [15] is T10, ETV7 (Homo sapiens, UniProt Q9Y603 1-341).
T10 sequence: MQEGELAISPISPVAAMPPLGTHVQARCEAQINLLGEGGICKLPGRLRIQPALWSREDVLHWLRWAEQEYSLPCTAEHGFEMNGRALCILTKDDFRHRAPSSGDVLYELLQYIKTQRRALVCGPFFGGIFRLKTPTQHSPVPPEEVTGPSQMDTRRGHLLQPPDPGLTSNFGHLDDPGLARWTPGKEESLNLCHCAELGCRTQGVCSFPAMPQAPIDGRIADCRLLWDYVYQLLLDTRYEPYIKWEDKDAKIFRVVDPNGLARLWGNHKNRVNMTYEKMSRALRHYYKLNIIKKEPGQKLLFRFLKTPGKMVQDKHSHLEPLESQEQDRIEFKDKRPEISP
Particulars: protein: recombinant; tags: N-terminal GST; dsDNA, one strand shown. Summed up:
as §1

The target of experiment [16] is T11, ELF5 (Homo sapiens, UniProt Q9UKW6-2 1-255).
T11 sequence: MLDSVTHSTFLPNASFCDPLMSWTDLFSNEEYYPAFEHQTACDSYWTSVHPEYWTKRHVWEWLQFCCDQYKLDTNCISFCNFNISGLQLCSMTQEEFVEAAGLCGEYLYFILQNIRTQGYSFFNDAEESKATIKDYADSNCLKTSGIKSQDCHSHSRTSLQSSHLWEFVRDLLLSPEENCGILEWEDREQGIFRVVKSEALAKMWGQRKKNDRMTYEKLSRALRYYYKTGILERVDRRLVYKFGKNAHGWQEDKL
Particulars: protein: recombinant; tags: N-terminal GST; dsDNA, one strand shown. Summed up:
as §1

Experiment [17] concerns the target T12, ETV3 (Homo sapiens, UniProt P41162-2 1-143).
T12 sequence: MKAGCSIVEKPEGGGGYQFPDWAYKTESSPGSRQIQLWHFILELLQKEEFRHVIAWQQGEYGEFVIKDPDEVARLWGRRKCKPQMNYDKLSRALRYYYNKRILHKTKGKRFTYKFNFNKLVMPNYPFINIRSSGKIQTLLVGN
The note with it: protein: recombinant; tags: N-terminal GST; dsDNA, one strand shown. Summed up: as §1

The target of experiment [18] is ETV6 (Homo sapiens, UniProt P41212 1-452). The note with it: protein: recombinant; tags: N-terminal GST; dsDNA, one strand shown. In a few lines: as §1
Sequence of ETV6 (P41212 whole entry): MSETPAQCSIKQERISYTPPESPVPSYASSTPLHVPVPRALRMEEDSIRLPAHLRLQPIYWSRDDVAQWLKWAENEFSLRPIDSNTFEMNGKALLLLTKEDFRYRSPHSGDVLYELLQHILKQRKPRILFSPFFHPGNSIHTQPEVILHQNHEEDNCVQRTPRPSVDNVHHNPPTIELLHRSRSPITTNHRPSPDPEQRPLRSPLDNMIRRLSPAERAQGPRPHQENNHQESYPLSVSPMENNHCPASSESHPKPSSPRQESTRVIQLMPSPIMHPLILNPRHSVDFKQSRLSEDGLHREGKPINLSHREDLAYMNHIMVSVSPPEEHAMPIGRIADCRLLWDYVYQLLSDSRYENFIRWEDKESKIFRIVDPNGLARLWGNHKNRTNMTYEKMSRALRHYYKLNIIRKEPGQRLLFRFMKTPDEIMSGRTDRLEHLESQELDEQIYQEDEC

Sequence of ETV5 (P41161 whole entry): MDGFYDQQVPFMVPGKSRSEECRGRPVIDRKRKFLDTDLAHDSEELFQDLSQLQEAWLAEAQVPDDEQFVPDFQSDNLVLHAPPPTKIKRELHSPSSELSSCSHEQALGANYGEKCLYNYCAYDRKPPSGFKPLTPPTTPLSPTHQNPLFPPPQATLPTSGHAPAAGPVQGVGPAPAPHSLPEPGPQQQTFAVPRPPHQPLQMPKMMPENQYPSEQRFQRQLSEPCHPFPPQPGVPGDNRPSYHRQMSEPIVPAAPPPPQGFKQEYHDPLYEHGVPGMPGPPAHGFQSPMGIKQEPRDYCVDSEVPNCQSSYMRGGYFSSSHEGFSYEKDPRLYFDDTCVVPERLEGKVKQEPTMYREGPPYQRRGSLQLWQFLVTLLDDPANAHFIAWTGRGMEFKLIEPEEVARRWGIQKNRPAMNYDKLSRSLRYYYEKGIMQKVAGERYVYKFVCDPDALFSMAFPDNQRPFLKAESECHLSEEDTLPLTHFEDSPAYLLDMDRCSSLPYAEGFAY
Sequence of ELF4 (Q99607 whole entry): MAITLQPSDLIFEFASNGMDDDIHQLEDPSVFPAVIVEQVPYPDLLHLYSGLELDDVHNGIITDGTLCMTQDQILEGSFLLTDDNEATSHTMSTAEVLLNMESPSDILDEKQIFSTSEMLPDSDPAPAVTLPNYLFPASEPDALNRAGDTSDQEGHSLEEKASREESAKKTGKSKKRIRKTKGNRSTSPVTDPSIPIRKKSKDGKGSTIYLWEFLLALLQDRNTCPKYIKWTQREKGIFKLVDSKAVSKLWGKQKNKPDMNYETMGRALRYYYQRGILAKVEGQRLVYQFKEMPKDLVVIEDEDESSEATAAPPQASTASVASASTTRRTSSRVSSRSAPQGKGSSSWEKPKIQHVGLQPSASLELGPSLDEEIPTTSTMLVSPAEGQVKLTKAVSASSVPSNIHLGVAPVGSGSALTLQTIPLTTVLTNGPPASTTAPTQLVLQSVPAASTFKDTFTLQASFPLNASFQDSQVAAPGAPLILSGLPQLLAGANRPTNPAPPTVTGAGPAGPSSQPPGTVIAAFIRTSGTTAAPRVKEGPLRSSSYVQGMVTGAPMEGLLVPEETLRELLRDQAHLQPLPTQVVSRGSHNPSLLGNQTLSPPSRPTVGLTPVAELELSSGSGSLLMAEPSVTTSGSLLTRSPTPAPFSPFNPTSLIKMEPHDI
Sequence of ETV1 (P50549 whole entry): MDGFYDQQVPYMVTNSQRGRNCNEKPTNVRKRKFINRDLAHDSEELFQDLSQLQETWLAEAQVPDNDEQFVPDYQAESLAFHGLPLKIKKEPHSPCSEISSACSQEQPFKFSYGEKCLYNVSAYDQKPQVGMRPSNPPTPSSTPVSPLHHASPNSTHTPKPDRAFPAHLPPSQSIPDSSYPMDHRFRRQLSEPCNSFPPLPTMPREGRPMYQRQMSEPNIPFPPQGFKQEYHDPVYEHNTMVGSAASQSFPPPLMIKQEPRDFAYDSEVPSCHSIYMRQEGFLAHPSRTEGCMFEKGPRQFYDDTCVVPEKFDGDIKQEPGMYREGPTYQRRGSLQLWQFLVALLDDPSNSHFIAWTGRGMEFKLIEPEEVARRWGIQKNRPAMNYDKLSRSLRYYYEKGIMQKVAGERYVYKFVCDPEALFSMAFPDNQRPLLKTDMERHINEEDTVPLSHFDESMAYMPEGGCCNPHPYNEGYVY
Sequence of HSF1 (Q00613 whole entry): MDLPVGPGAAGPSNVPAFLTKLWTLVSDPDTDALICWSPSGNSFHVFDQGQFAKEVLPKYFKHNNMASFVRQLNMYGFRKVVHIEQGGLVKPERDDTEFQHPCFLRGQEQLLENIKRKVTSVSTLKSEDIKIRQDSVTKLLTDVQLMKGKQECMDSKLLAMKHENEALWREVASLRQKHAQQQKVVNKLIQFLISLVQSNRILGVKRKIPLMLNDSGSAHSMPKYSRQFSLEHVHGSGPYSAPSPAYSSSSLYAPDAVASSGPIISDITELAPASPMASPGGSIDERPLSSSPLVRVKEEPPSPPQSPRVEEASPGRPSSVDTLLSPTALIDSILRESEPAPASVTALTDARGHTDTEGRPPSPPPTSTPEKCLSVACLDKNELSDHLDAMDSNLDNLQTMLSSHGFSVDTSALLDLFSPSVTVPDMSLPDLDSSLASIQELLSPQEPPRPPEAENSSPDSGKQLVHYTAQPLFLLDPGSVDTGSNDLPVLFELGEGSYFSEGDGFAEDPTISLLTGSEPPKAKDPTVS
Sequence of CRX (O43186 whole entry): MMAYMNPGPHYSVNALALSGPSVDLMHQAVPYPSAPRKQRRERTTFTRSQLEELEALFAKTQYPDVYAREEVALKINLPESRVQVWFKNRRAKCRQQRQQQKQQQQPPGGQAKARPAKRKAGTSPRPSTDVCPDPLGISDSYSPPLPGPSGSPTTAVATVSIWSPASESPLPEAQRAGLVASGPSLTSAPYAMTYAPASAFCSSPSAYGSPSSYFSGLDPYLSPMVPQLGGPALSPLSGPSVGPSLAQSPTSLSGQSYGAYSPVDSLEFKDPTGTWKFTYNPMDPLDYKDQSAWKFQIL

As to CAATTC, the binding signal in experiment [1] was 1.24 fold enrichment (6-mer frequency, TF over GST control); in experiment [2], 1.37 fold enrichment (6-mer frequency, TF over GST control); in experiment [3], 1.19 fold enrichment (6-mer frequency, TF over GST control); in experiment [4], 1.16 fold enrichment (6-mer frequency, TF over GST control); in [5], 1.31 fold enrichment (6-mer frequency, TF over GST control); in [6], 1.25 fold enrichment (6-mer frequency, TF over GST control). Also, the binding signal in experiment [7] was 1.39 fold enrichment (6-mer frequency, TF over GST control); in [8] it was 1.34 fold enrichment (6-mer frequency, TF over GST control); in experiment [9] it was 1.07 fold enrichment (6-mer frequency, TF over GST control); in experiment [10], 1.21 fold enrichment (6-mer frequency, TF over GST control); in [11] it was 1.26 fold enrichment (6-mer frequency, TF over GST control); in [12] it was 1.27 fold enrichment (6-mer frequency, TF over GST control). Besides, the binding signal in experiment [13] is 1.24 fold enrichment (6-mer frequency, TF over GST control); in experiment [14], 1.33 fold enrichment (6-mer frequency, TF over GST control); in experiment [15], 1.24 fold enrichment (6-mer frequency, TF over GST control); in experiment [16] it was 1.25 fold enrichment (6-mer frequency, TF over GST control); in [17], 1.31 fold enrichment (6-mer frequency, TF over GST control); in experiment [18] it was 1.16 fold enrichment (6-mer frequency, TF over GST control).

Values taken from paper PMC7862700, “An all-to-all approach to the identification of sequence-specific readers for epigenetic DNA modifications on cytosine”.
